15 molecules from PubChem BioAssay can be followed below.

Calls of active or inactive are those of the source. Unless noted, how the calls were made is not given here.

Experiment [1] is described as follows: liver-stage malaria parasite load reduction – cell-based, known kinase inhibitor set, luminescence, hepatoma host viability (AID 624392).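 Further: infected cells incubated roughly two days before readout.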 The note with it: Plasmodium liver stage in hepatoma cells, luciferase luminescence, concentration not given here; liver cell % of control: measured here: host liver cell viability; parasite % of control: stronger effect = lower value.

Experiment [2] in a line: altered dexamethasone sensitivity, NF-kB reporter, cell-based, luciferase, IL-1B stimulus (AID 624486).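 On percent of negative control (+Dex): 100% = mean signal of vehicle control wells on the plate.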 The note with it: IL-1B + dexamethasone, luminescence; percent of negative control (+Dex): actives lie on both sides, concentration not given here; z-score: measured here: IL-1B alone, no Dex.
A short description of experiment [3]: C. elegans survival during P. aeruginosa infection – whole organism (AID 651566).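 Further: tested at 14 µM; sign flipped so higher z means a lower ratio.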 The note with it: C. elegans killed by P. aeruginosa, survival ratio.
Experiment [4] in a line: pro-inflammatory signaling induction in mouse macrophages – cell-based, murine, luminescence (AID 652131). The following applies: murine macrophage pro-inflammatory reporter, stronger effect = higher value.
The target of experiment [5] is Cellular tumor antigen p53 (Homo sapiens) (UniProt P04637). Briefly: GFP-p53 level modulators in HPV16+ cells – imaging, known kinase inhibitor set, EGFP/DsRed ratio (AID 1053116).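 Further: cells exposed to compounds for 24 h at 37 °C before reading.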 The following applies: GFP-p53 stability, stronger effect = higher value; EGFP object count: measured here: GFP-p53 positive objects count.
Chain of Cellular tumor antigen p53 (Homo sapiens) (P04637 whole entry, looked up): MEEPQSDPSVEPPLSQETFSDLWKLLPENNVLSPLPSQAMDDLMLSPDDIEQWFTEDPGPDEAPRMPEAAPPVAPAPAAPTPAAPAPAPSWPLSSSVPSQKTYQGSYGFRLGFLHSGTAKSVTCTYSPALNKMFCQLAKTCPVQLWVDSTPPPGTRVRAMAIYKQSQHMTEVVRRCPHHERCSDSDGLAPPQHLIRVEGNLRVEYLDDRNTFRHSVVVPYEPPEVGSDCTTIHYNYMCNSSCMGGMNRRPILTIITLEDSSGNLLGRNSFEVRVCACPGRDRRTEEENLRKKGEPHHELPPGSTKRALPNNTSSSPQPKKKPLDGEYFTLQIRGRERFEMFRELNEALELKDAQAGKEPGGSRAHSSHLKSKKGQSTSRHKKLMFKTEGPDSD
Experiment [6] in a line: inducers of IRF3 signaling, differentiated THP-1 – cell-based, PMA-stimulated THP-1, luminescence (AID 1053176). The following applies: PMA-differentiated THP-1, IRF3 reporter luminescence; stronger effect = higher value.
A short description of experiment [7]: MELAS cybrid and Rieske KO viability enhancers – cell-based, MELAS cybrids, Rieske KO mouse fibroblasts, CellTiter-Glo, primary screen (AID 1508586;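 active means mean z-score across replicates of 1.96 or higher in either the MELAS or the Rieske mutant cell line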;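 further: z relative to plate mean and SD of compound and empty wells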). The note with it: low glucose.
Setting [8] is: MELAS cybrid survival, CellTiter-Glo 48 h, stronger effect = higher value.
The mark [9] stands for this setting: Rieske KO mouse fibroblast survival, CellTiter-Glo 72 h.

`NS(=O)(=O)c1ccc(-c2ccc3c(NC(=O)C4CC4)n[nH]c3c2)cc1` gave a liver cell % of control in experiment [1] of 109%. Further, the parasite % of control in experiment [1] is 143% (inactive). In experiment [2], the percent of negative control (+Dex) was 98.5% (inactive). Also, the z-score was 0.755 in experiment [2]; -0.155 (inactive) in experiment [3]; 0.098 (inactive) in experiment [4]; -0.641 (inactive) in experiment [7] (setting [8]); -0.353 in experiment [7] (setting [9]). The EGFP object count in experiment [5] worked out at 4.5. The EGFP/DsRed ratio in experiment [5] was 0.0343 (inactive). The fraction signal in experiment [6] was -0.0105 (inactive).
Regarding `CCn1c(-c2nonc2N)nc2c(N3CCCC3)nccc21`, in experiment [1], the liver cell % of control is 90.8%. The parasite % of control in experiment [1] is 137% (inactive). In addition, in experiment [2], the percent of negative control (+Dex) is 80.5% (inactive). Further, the z-score in experiment [2] was -0.655; in experiment [3] it was -0.89 (inactive); in experiment [4], 1.27 (inactive); in experiment [7] (setting [8]), 0.113 (inactive); in experiment [7] (setting [9]) it was -0.0304. Also, the EGFP object count in experiment [5] is 3. For the same molecule, in experiment [5], the EGFP/DsRed ratio was 0.0699 (inactive). Further, the fraction signal in experiment [6] is -0.004 (inactive).
As for `Cc1cc(O)cc(C)c1/C=C/c1cncc(C(N)=O)c1`, the liver cell % of control in experiment [1] was determined as 105%. Further, in experiment [1], the parasite % of control was 146% (inactive). For the same molecule, the percent of negative control (+Dex) in experiment [2] is 106% (inactive). For the same molecule, the z-score in experiment [2] was 0.29; in experiment [3] it was -0.395 (inactive); in experiment [4] it was 0.198 (inactive); in experiment [7] (setting [8]), -0.353 (inactive); in experiment [7] (setting [9]), -0.218. Moreover, the EGFP object count in experiment [5] was 4. Moreover, the EGFP/DsRed ratio in experiment [5] was 0.013 (inactive). Besides, the fraction signal in experiment [6] was -0.001 (inactive).
In experiment [1], `COc1ccc(-c2nn3ncccc3c2-c2ccnc(Nc3ccc(F)c(F)c3)n2)cc1` came in with a liver cell % of control of 177%. Besides, the parasite % of control in experiment [1] is 16.9% (inactive). Also, in experiment [2], the percent of negative control (+Dex) was 75.5% (inactive). The z-score in experiment [2] is -0.785; in experiment [3], 1.61 (inactive); in experiment [4], -0.312 (inactive); in experiment [7] (setting [8]), 1.01 (inactive); in experiment [7] (setting [9]), -0.0344. For the same molecule, the EGFP object count in experiment [5] was determined as 4.5. Further, in experiment [5], the EGFP/DsRed ratio was 0.039 (inactive). Besides, the fraction signal in experiment [6] is 0.0025 (inactive).
With `N#Cc1cccc(Nc2ncc(-c3ccccc3)o2)c1`, in experiment [1], the liver cell % of control came out at 108%. Moreover, the parasite % of control in experiment [1] is 125% (inactive). In experiment [2], the percent of negative control (+Dex) was 241% (active). Further, the z-score was 19.8 in experiment [2]; -0.175 (inactive) in experiment [3]; 4.37 (inactive) in experiment [4]; 1.35 (inactive) in experiment [7] (setting [8]); 0.0963 in experiment [7] (setting [9]). Further, the EGFP object count in experiment [5] amounted to 6. Moreover, in experiment [5], the EGFP/DsRed ratio was 0.11 (inactive). In addition, in experiment [6], the fraction signal is -0.004 (inactive).
In experiment [1], `Fc1ccc(-c2nn3ncccc3c2-c2ccnc(Nc3ccc4c(c3)OCCO4)n2)cc1` returned a liver cell % of control of 90.5%. Moreover, the parasite % of control in experiment [1] was 13.9% (inactive). For the same molecule, in experiment [2], the percent of negative control (+Dex) is 100% (inactive). In addition, the z-score in experiment [2] is -1.27; in experiment [3], -0.41 (inactive); in experiment [4], -0.769 (inactive); in experiment [7] (setting [8]) it was -0.754 (inactive); in experiment [7] (setting [9]), -0.424. The EGFP object count in experiment [5] was 3. The EGFP/DsRed ratio in experiment [5] was 0.08 (inactive). For the same molecule, in experiment [6], the fraction signal is -0.003 (inactive).
Molecule `C[C@@H](Oc1cc(-n2cnc3ccc(OCC4CCN(C)CC4)cc32)sc1C(N)=O)c1ccccc1Cl` showed a liver cell % of control in experiment [1] of 73.4%. In addition, in experiment [1], the parasite % of control is 117% (inactive). In addition, in experiment [2], the percent of negative control (+Dex) was 104% (inactive). The z-score in experiment [2] was -0.185; in experiment [3], -0.885 (inactive); in experiment [4] it was -2.53 (inactive); in experiment [7] (setting [8]) it was -0.19 (inactive); in experiment [7] (setting [9]), 0.83. Moreover, the EGFP object count in experiment [5] stood at 7. In addition, the EGFP/DsRed ratio in experiment [5] is 0.174 (inactive). For the same molecule, the fraction signal in experiment [6] was -0.009 (inactive).
Consider `COc1cccc(-c2c[nH]c3c(N/N=C/c4ccncc4)ncnc23)c1`, for which the liver cell % of control in experiment [1] was determined as 72.3%. Further, the parasite % of control in experiment [1] was 30.4% (inactive). Moreover, the percent of negative control (+Dex) in experiment [2] is 129% (inactive). In addition, the z-score in experiment [2] is -0.36; in experiment [3], -0.245 (inactive); in experiment [4], -1.59 (inactive); in experiment [7] (setting [8]), -0.187 (inactive); in experiment [7] (setting [9]), 0.000787. Further, in experiment [5], the EGFP object count is 4. For the same molecule, the EGFP/DsRed ratio in experiment [5] is 0.121 (inactive). Further, the fraction signal in experiment [6] is 0.002 (inactive).
Molecule `CN(C)CCOc1ccc(-c2cc(-c3ccc4c(c3)CC/C4=N/O)c(-c3ccncc3)o2)cc1` returned a liver cell % of control in experiment [1] of 77.4%. Further, the parasite % of control in experiment [1] was 441% (inactive). For the same molecule, the percent of negative control (+Dex) in experiment [2] is 130% (inactive). Further, the z-score in experiment [2] is 0.59; in experiment [3], 0.205 (inactive); in experiment [4] it was -0.386 (inactive); in experiment [7] (setting [8]), 0.463 (inactive); in experiment [7] (setting [9]), -0.429. Further, the EGFP object count in experiment [5] turned out to be 48. The EGFP/DsRed ratio in experiment [5] is 1.74 (active). For the same molecule, in experiment [6], the fraction signal is 0.045 (inactive).
In experiment [1], `O=C(Nc1n[nH]c2cc(-c3cc(F)ccc3F)ccc12)C1CC1` showed a liver cell % of control of 90.7%. The parasite % of control in experiment [1] was 72.2% (inactive). In addition, in experiment [2], the percent of negative control (+Dex) is 81% (inactive). Also, the z-score in experiment [2] is -0.38; in experiment [3] it was -0.655 (inactive); in experiment [4] it was 0.317 (inactive); in experiment [7] (setting [8]), -0.186 (inactive); in experiment [7] (setting [9]), -0.425. In experiment [5], the EGFP object count worked out at 4. Also, the EGFP/DsRed ratio in experiment [5] was 0.173 (inactive). The fraction signal in experiment [6] was -0.0055 (inactive).
Turning to `COc1cccc(-n2cnc3c(N/N=C/c4ccncc4)ncnc32)c1`, the liver cell % of control in experiment [1] was 88.9%. Moreover, in experiment [1], the parasite % of control is 105% (inactive). The percent of negative control (+Dex) in experiment [2] is 104% (inactive). Moreover, the z-score was 0.5 in experiment [2]; -1.34 (inactive) in experiment [3]; -0.055 (inactive) in experiment [4]; 2.14 (active) in experiment [7] (setting [8]); 0.0192 in experiment [7] (setting [9]). The EGFP object count in experiment [5] amounted to 1.5. Also, in experiment [5], the EGFP/DsRed ratio is 0.0324 (inactive). The fraction signal in experiment [6] was 0.0015 (inactive).
In experiment [1], `COc1cccc(-n2ncc3c(N/N=C/c4ccc(F)cc4)ncnc32)c1` registered a liver cell % of control of 104%. Further, in experiment [1], the parasite % of control is 96.2% (inactive). Further, the percent of negative control (+Dex) in experiment [2] was 93.5% (inactive). Further, the z-score in experiment [2] is 0.76; in experiment [3], -1.12 (inactive); in experiment [4], -0.343 (inactive); in experiment [7] (setting [8]) it was 1.48 (inactive); in experiment [7] (setting [9]), -0.0554. Also, the EGFP object count in experiment [5] was determined as 9. The EGFP/DsRed ratio in experiment [5] was 0.197 (inactive). Also, the fraction signal in experiment [6] is -0.0025 (inactive).
In experiment [1], `CC(=O)Nc1cccc(C#Cc2cncnc2Nc2ccc(OCc3cccc(F)c3)c(Cl)c2)c1` came in with a liver cell % of control of 111%. In addition, in experiment [1], the parasite % of control is 108% (inactive). The percent of negative control (+Dex) in experiment [2] is 89.5% (inactive). The z-score is -0.925 in experiment [2]; 0.045 (inactive) in experiment [3]; -0.803 (inactive) in experiment [4]; -0.744 (inactive) in experiment [7] (setting [8]); 0.00771 in experiment [7] (setting [9]). The EGFP object count in experiment [5] was determined as 3.5. Besides, the EGFP/DsRed ratio in experiment [5] is 0.169 (inactive). For the same molecule, the fraction signal in experiment [6] is 0.0085 (inactive).
Regarding `O=C(Nc1ccc(Oc2ccc3nc(NC(=O)c4ccccc4)[nH]c3c2)cc1)Nc1cc(C(F)(F)F)ccc1F`, the liver cell % of control in experiment [1] was 151%. For the same molecule, the parasite % of control in experiment [1] was 113% (inactive). Also, the percent of negative control (+Dex) in experiment [2] is 102% (inactive). For the same molecule, the z-score in experiment [2] is 0.635; in experiment [3], -0.485 (inactive); in experiment [4] it was -1.71 (inactive); in experiment [7] (setting [8]), 8.17 (active); in experiment [7] (setting [9]), 1.84. In addition, in experiment [5], the EGFP object count stood at 2.5. The EGFP/DsRed ratio in experiment [5] is 0.0378 (inactive). In addition, the fraction signal in experiment [6] was -0.006 (inactive).
In experiment [1], `CCc1ccc(Oc2nccc(-c3c(-c4ccc(F)cc4)ncn3C3CCNCC3)n2)cc1` gave a liver cell % of control of 78.5%. Further, the parasite % of control in experiment [1] was 140% (inactive). In addition, the percent of negative control (+Dex) in experiment [2] is 104% (inactive). For the same molecule, the z-score in experiment [2] was 0.41; in experiment [3] it was 0.125 (inactive); in experiment [4], -0.495 (inactive); in experiment [7] (setting [8]), -0.158 (inactive); in experiment [7] (setting [9]) it was -0.111. In addition, in experiment [5], the EGFP object count turned out to be 4.5. The EGFP/DsRed ratio in experiment [5] was 0.0563 (inactive). In addition, in experiment [6], the fraction signal was -0.0095 (inactive).
